Test [1] can be described thus: rapamycin-like changes in RPL19A-GFP expression – cell-based, S. cerevisiae, multiplex flow cytometry, primary screen (AID 1862; in the data active = percent of DMSO control GFP below about 86%;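 also: lower values mimic rapamycin by blocking the RPL19A rise seen in DMSO cells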). The settings on record: S. cerevisiae RPL19A-GFP strain, flow cytometry fluorescence, 3 h; at 10 µM; stronger effect = lower value. (In general: In flow cytometry, cells or beads pass a laser one at a time.)
The nature of test [2]: TOR pathway GLN3 branch reporter MEP2-GFP changes – S. cerevisiae, multiplex flow cytometry, primary screen (AID 1867;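 active = GFP response, as percent of the DMSO control, above the screen-wide mean plus 3 SD, about 139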;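 also: median GFP channel fluorescence of barcode-gated MEP2-GFP cells measured by flow cytometry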). The settings on record: S. cerevisiae MEP2-GFP strain, 3 h, at 10 µM, stronger effect = higher value, 100% means same as DMSO wells.
Test [3] is described as follows: TOR pathway RTG branch CIT2 reporter changes – S. cerevisiae, GFP fusion, multiplex flow cytometry, primary screen (AID 1870;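 active = percent response above a set limit, the screen-wide mean plus 3 SD, cut at about 130% in these data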;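 also: barcoded CIT2-GFP strain pooled with four other GFP strains with rapamycin as positive control; median GFP fluorescence per well over plate mean of DMSO wells so 100% = DMSO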). The settings on record: S. cerevisiae CIT2-GFP expression, 3 h, at 10 µM, stronger effect = higher value.
The nature of test [4]: TOR pathway LAP4-GFP level changes – S. cerevisiae, multiplex flow cytometry, primary screen (AID 1873;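 active = GFP signal, as percent of the solvent control, above the screen mean plus 3 SD, about 149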). The settings on record: S. cerevisiae LAP4-GFP expression, 3 h, at 10 µM, stronger effect = higher value.
Test [5] in a line: yeast AGP1-GFP level changes, GLN3 branch – cell-based, multiplex flow cytometry, S. cerevisiae, primary screen (AID 1887;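 active = GFP signal above the screen-wide mean plus 3 SD, that is over about 124.5% of the solvent control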;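 also: AGP1-GFP fusion strain of S. cerevisiae within a five-strain barcoded multiplex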). The settings on record: 3 h, at 10 µM, stronger effect = higher value.
Test [6] in a line: reduced mouse 2C T cell binding to pMHC/ICAM-1 vesicles – MLPCN validation set, flow cytometry, LFA-1/ICAM-1 modulator project, pilot screen (AID 2523;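 active = response below a set limit, under 55% cells CD8-positive and vesicle-bound, and CD8 cells' 90th-percentile brightness under 279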;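 as to vesicle binding response: mean PE anti-B7-1 fluorescence of CD8+ cells relative to row control; 100% = QL9-loaded vesicles with DMSO vehicle in the same plate row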). The settings on record: 2C mouse CD8+ T cells, at 7 µM, stronger effect = lower value; double positive events: measured here: CD8+/vesicle+ event percentage.
Test [7] has as its target Integrin beta-1 (Homo sapiens) + Integrin alpha-4 (Homo sapiens) (UniProt P13612+P05556). The test is described as follows: alpha4beta1 integrin LIBS antibody binding reduction – U937 cells, HUTS-21 mAb, flow cytometry, validation set, VLA-4 allosteric modulator project, pilot screen (AID 2674;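 active = inhibition above 50%, about 3 SD of the validation set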;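 also: antibody binding induced by the VLA-4 ligand LDV present at three times its Kd; 0% = LDV ligand with antibody and no compound and 100% = antibody without LDV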). The settings on record: HUTS-21 LIBS mAb binding, at 6.7 µM, stronger effect = higher value, binding induced by LDV ligand.

The nature of test [8]: calorie-restriction mimetic ROS inhibitors, yeast – validation compound set, pilot screen (AID 2706;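 active = superoxide response below 65% of plate, a cut near 3 SD across the whole screen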;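 also: yeast exposed to compound for one week at 30 degrees C before staining; 100% = mean of all compound wells on the same plate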). The settings on record: S. cerevisiae aging, superoxide DHE fluorescence; at 10 µM; stronger effect = lower value.
In test [9] the target is Beta-adrenergic receptor kinase 1 (Homo sapiens) (UniProt P25098). The test is described as follows: GRK2 binders displacing RNA aptamer, biochemical, validation, human GRK2, bead flow cytometry (AID 488806;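 active = aptamer binding inhibition above 30%, about 3 SD of noise from non-fluorescent compounds; inactive = inhibition at or below 30%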). The settings on record: bead-bound GRK2, FAM-aptamer displacement, at 10 µM, stronger effect = higher value.
Sequence of Beta-adrenergic receptor kinase 1 (Homo sapiens) (P25098 whole entry, looked up): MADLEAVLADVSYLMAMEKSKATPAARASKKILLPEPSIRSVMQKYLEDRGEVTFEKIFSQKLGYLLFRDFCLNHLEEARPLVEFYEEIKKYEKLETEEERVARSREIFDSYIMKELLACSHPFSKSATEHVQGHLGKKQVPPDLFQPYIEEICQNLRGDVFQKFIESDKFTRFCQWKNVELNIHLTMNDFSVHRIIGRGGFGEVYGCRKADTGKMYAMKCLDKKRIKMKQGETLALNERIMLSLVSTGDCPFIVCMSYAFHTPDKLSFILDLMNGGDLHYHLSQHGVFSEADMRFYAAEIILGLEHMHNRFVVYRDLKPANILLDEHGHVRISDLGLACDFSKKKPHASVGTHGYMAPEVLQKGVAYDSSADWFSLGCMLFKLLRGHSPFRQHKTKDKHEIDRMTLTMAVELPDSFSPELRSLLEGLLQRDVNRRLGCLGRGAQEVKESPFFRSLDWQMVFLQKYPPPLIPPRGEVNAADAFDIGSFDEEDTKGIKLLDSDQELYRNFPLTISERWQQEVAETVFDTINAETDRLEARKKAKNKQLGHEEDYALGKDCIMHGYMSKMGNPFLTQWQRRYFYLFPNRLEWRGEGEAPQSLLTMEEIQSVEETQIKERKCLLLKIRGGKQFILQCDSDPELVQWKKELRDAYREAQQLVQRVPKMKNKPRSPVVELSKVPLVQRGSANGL
In test [10] the target is Beta-2 adrenergic receptor (Homo sapiens) (UniProt P07550). The test is described as follows: agonist-induced loss of surface beta2AR – cell-based, FAP fluorogen, flow cytometry, validation set, pilot screen (AID 504459).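 Also: agonist-driven loss of surface beta2AR via internalization measured by FAP dye flow cytometry.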 The settings on record: Am2.2-beta2AR cells, at 10 µM, stronger effect = higher value.
Sequence of Beta-2 adrenergic receptor (Homo sapiens) (P07550 whole entry, looked up): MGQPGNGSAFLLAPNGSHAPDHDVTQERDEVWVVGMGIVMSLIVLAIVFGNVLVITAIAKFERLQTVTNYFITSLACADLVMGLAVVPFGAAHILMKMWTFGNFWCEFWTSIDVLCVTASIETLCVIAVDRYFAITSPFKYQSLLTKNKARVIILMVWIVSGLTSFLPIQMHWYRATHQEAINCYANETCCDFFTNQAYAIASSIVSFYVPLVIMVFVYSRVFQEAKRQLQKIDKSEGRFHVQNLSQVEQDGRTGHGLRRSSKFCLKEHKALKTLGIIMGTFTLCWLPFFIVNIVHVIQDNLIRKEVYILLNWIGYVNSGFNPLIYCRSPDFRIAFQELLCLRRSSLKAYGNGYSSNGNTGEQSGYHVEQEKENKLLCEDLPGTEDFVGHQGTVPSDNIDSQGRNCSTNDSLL
Test [11] concerns the target AP-2 complex subunit beta (Homo sapiens) (UniProt P63010). The test is described as follows: beta-arrestin/AP2 interaction blockers – biochemical, validation set, GST-AP2 beads, flow cytometry, pilot screen (AID 504541;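 active = inhibition above 54%, about 3 SD of non-fluorescent compounds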;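 also: AP2 carries R879A mutation and is captured from E. coli lysate; bead-bound FITC arrestin peptide fluorescence measuring arrestin peptide binding to AP2; 0% = DMSO wells and 100% = excess unlabeled arrestin peptide control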). The settings on record: FITC arrestin peptide, at 10 µM, stronger effect = higher value, AP2 beta2 appendage fragment, R879A mutant.
A short description of test [12]: cytosolic pH regulators acting via V-ATPase – S. cerevisiae, pHLuorin, HTS validation (AID 504600; in the data active = response above about 15%;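 also: plate controls were DMSO for no effect and reference compound for full effect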). The settings on record: V-ATPase proton transport, at 10 µM, stronger effect = higher value.
Test [13] relates to anti-desmoglein-3 scFv antibody binding to human DSG3. The test is described as follows: blockers of pathogenic pemphigus antibody–desmoglein-3 binding – biochemical, validation compound set, bead-based, flow cytometry, pilot screen (AID 588368;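 active = binding below the plate cutoff, the plate median minus 3 SD, with a reading above zero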;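 also: signal is the median channel fluorescence of bead-bound GFP antibody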). The settings on record: Protein G beads, DSG3-Fc, scFv-GFP binding, at 10 µM, stronger effect = lower value.
Test [14] in a line: Nile Red efflux blockade in pump-expressing yeast – validation compound set, multiplex, phenotypic, pilot screen (AID 588506;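 active = efflux inhibition above 0.42, the validation set average plus 4 SD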;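 also: Nile Red retained in cells so higher fluorescence means more efflux inhibition; 0 = negative control wells and 1 = enniatin B 25 µM full block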). The settings on record: S. cerevisiae pump-expressing triplex, Nile Red efflux flow cytometry; at 10 µM; stronger effect = higher value; the pumps come from Candida albicans.
Test [15] deals with ATP-binding cassette sub-family B member 6 (Homo sapiens) (UniProt Q9NP58). The test is described as follows: blockers of ABCB6-driven porphyrin uptake – K562-ABCB6 cells, flow cytometry, validation set, pilot screen (AID 588550;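 active = inhibition above the screen-wide mean plus 3 SD, about 51%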;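 also: 0% = DMSO wells and 100% = benzethonium chloride 70 µM positive control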). The settings on record: K562-ABCB6 porphyrin accumulation, 1 h, at 10 µM, stronger effect = higher value.
Sequence of ATP-binding cassette sub-family B member 6 (Homo sapiens) (Q9NP58 whole entry, looked up): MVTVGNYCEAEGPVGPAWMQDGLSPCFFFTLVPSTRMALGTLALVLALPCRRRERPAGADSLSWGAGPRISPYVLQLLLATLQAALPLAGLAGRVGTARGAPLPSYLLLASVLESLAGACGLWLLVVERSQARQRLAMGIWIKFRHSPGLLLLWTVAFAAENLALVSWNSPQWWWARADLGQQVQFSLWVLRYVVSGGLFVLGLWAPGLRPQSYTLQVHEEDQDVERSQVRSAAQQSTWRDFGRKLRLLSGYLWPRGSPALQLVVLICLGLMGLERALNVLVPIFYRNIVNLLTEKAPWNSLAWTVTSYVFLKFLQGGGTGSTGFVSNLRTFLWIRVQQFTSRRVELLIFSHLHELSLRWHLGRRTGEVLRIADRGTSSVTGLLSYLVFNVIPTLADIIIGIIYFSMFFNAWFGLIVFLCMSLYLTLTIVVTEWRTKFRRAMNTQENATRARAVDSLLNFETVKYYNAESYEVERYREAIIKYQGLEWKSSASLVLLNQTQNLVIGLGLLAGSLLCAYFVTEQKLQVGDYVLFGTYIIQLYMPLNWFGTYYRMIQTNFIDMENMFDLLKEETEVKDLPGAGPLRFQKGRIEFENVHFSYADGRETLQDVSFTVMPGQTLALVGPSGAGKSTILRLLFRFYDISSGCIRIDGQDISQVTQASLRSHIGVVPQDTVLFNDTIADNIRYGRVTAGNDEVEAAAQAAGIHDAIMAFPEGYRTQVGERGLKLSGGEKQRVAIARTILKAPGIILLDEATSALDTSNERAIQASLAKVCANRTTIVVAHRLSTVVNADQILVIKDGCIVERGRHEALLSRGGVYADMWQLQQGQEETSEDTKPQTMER
Test [16] in a line: AML differentiation inducers, ER-HoxA9 marrow cells – cell-based, GFP/MAC1 double positive, flow cytometry, validation set, primary screen (AID 588685;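 active = differentiation response of at least 50%, scaled between solvent and reference control, from cells with both markers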;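 also: compound exposure lasts four days before antibody staining and flow analysis; 0% = DMSO wells and 100% = 5 µM fulvestrant positive control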). The settings on record: stronger effect = higher value, normalized: vehicle 0, fulvestrant 100.

Inconclusive results are not listed. Active and inactive are the calls of the source.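 The calls were made as follows, unless noted: active = percent response above 42, roughly 3 SD of non-fluorescent test compounds; inactive = the rest.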

Sequence of AP-2 complex subunit beta (Homo sapiens) (P63010 whole entry, looked up, the tested form may be a part, one chain of several): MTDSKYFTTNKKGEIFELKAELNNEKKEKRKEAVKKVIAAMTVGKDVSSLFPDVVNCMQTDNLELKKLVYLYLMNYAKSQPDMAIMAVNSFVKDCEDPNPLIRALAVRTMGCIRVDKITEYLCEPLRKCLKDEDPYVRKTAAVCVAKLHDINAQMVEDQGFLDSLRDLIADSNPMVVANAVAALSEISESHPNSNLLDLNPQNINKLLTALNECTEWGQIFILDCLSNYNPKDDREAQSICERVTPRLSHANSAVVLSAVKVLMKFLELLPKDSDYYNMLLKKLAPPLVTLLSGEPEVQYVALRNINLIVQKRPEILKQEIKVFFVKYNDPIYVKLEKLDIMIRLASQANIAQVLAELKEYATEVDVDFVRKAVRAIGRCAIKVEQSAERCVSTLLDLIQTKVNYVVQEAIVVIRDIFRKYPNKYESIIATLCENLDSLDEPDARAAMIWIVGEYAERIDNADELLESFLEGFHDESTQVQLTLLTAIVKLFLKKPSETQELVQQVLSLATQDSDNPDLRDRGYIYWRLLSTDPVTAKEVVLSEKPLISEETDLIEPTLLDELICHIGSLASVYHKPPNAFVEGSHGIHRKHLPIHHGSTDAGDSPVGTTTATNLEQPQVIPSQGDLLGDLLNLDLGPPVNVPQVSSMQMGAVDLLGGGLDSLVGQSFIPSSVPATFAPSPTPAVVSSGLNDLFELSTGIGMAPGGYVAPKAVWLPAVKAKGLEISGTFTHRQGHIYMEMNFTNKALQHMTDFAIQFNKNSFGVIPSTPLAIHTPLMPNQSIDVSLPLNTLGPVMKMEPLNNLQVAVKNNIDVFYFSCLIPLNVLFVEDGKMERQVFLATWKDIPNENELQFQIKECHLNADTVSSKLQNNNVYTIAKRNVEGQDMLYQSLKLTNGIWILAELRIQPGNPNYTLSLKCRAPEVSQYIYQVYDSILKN
Sequence of Integrin beta-1 (Homo sapiens) + Integrin alpha-4 (Homo sapiens) (P05556 whole entry, looked up): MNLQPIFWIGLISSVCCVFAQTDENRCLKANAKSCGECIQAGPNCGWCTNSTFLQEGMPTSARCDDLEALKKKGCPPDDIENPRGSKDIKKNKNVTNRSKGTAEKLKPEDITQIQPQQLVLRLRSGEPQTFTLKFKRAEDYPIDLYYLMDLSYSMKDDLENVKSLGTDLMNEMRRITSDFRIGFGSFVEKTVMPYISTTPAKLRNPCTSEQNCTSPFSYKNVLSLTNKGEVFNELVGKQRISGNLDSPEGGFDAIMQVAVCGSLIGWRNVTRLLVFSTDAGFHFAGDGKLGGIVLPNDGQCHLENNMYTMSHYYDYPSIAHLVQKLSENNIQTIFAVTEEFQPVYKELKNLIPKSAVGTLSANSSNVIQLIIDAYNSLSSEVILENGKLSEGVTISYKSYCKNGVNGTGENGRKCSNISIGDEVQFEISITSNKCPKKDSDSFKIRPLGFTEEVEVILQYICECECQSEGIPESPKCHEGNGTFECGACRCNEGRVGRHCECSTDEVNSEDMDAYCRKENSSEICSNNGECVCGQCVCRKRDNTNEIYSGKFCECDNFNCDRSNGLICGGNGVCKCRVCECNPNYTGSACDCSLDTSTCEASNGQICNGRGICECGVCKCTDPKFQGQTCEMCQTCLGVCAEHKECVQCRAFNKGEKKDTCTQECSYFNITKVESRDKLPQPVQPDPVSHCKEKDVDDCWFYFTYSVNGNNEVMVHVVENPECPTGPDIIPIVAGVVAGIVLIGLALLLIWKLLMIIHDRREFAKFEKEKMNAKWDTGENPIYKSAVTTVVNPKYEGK
Sequence of Integrin beta-1 (Homo sapiens) + Integrin alpha-4 (Homo sapiens) (P13612 whole entry, looked up): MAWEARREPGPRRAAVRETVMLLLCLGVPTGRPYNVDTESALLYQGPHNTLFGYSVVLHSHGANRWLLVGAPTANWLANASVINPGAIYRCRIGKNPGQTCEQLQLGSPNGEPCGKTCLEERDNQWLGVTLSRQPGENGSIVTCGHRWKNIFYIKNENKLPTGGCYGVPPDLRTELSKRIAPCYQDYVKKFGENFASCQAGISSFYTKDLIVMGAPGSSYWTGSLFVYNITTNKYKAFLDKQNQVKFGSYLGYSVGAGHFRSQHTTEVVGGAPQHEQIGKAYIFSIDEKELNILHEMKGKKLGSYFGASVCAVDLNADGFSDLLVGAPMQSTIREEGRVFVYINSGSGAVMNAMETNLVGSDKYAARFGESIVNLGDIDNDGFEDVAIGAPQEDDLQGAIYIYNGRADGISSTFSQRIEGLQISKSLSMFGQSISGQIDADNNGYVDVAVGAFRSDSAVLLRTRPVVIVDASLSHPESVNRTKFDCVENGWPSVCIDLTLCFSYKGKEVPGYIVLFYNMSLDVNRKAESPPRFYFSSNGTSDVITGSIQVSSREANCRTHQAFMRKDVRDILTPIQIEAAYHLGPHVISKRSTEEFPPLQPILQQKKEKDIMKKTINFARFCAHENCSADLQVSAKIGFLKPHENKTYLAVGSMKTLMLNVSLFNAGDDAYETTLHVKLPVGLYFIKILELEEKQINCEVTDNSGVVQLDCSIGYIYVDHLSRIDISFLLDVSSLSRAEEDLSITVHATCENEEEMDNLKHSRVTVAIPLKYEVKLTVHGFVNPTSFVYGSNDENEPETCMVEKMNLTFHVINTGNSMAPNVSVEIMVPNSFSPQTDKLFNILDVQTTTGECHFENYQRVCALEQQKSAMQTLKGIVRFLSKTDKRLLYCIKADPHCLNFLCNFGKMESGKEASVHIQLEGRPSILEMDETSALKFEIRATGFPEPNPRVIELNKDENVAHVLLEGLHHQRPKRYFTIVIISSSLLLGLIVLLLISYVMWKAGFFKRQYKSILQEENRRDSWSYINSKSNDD

As to `Cc1ccc(CSCC(=O)N2CCCC2)cc1`, in test [1], the percent of DMSO control GFP is 102% (inactive). Further, the GFP response vs DMSO was 98.7% (inactive) in [2] and 106% (inactive) in [4]. In test [3], the percent response of DMSO control is 101% (inactive). The GFP response, % of DMSO in test [5] is 106% (inactive). Moreover, the double positive events in test [6] was determined as 63.7%. The vesicle binding response in test [6] was 132% (inactive). Besides, the inhibition is 20.4% (inactive) in test [7], -2.44% (inactive) in test [11] and 0% (inactive) in [15]. Also, in test [8], the superoxide response (% of plate) is 95% (inactive). For the same compound, the aptamer binding inhibition in test [9] is -2% (inactive). In addition, the response is 7.33% (inactive) in [10] and -8.52% (inactive) in test [12]. The binding (% of control) in [13] was 97.9% (inactive). Moreover, the efflux inhibition (fraction of control) in test [14] is -0.05 (inactive). Further, the differentiation response in [16] is -8.96% (inactive).

On to `C/C=C/c1ccc(OCCCCN2CC(C)CC(C)C2)c(OC)c1` (stereo not given), for which the percent of DMSO control GFP in test [1] was 102% (inactive). Moreover, the GFP response vs DMSO is 107% (inactive) in test [2] and 96.6% (inactive) in test [4]. Besides, the percent response of DMSO control in test [3] was 106% (inactive). Further, the GFP response, % of DMSO in test [5] was 97.2% (inactive). Further, in test [6], the double positive events was determined as 58.6%. Further, the vesicle binding response in test [6] is 52.4% (inactive). Besides, the inhibition was 8.88% (inactive) in test [7], 39.6% (inactive) in test [11] and -10% (inactive) in [15]. Also, the superoxide response (% of plate) in [8] was 104% (inactive). The aptamer binding inhibition in test [9] was -1% (inactive). Further, the response in [10] is -1.02% (inactive); in test [12] it was -3.37% (inactive). Besides, the binding (% of control) in [13] is 99.7% (inactive). In addition, in [14], the efflux inhibition (fraction of control) is 0.02 (inactive). For the same compound, in [16], the differentiation response is -1.71% (inactive).

With `NC(N)=N/N=C/c1ccc(OS(=O)(=O)c2ccccc2)cc1`, the percent of DMSO control GFP in [1] was 102% (inactive). Besides, the GFP response vs DMSO was 101% (inactive) in [2] and 90.4% (inactive) in test [4]. Further, the percent response of DMSO control in [3] was 101% (inactive). Also, in test [5], the GFP response, % of DMSO was 102% (inactive). In [6], the double positive events was found to be 61.3%. The vesicle binding response in [6] was 141% (inactive). The inhibition in [7] was 17.7% (inactive); in [11], -0.93% (inactive); in test [15], 11% (inactive). Moreover, in [8], the superoxide response (% of plate) was 93.2% (inactive). Moreover, the aptamer binding inhibition in test [9] is -12% (inactive). In addition, the response in test [10] was 13.2% (inactive); in test [12] it was -4.93% (inactive). Besides, in test [13], the binding (% of control) was 107% (inactive). Moreover, in test [14], the efflux inhibition (fraction of control) was -0.03 (inactive). Also, the differentiation response in [16] was 4.2% (inactive).

Take `O=Cc1ccc(O)c(O)c1`: the percent of DMSO control GFP in test [1] was 106% (inactive). The GFP response vs DMSO in test [2] was 99.7% (inactive); in test [4] it was 98% (inactive). In addition, the percent response of DMSO control in test [3] is 107% (inactive). Besides, in test [5], the GFP response, % of DMSO was 108% (inactive). Also, the double positive events in test [6] came out at 65.7%. In addition, in [6], the vesicle binding response is 145% (inactive). The inhibition in test [7] was 8.29% (inactive); in test [11] it was 6.09% (inactive); in [15] it was 21% (inactive). In addition, the superoxide response (% of plate) in [8] is 99.7% (inactive). Also, the aptamer binding inhibition in [9] was 6% (inactive). For the same compound, the response is 0.09% (inactive) in test [10] and -5.24% (inactive) in [12]. For the same compound, the binding (% of control) in test [13] was 105% (inactive). Further, the efflux inhibition (fraction of control) in test [14] is -0.11 (inactive). The differentiation response in test [16] is -4.57% (inactive).

`COC(=O)C1[C@H]2C(=O)N(Cc3cccs3)C[C@]23C=C[C@H]1O3` (stereo not given in full): in test [1], the percent of DMSO control GFP is 105% (inactive). The GFP response vs DMSO in test [2] is 90.9% (inactive); in test [4] it was 80.2% (inactive). Also, the percent response of DMSO control in test [3] is 105% (inactive). Moreover, in test [5], the GFP response, % of DMSO was 99.5% (inactive). This compound yielded a double positive events in [6] of 58.4%. Besides, the vesicle binding response in test [6] was 194% (inactive). For the same compound, the results for the inhibition in [7], in [11] and in [15] were 28.6% (inactive), -9.57% (inactive) and 6% (inactive), respectively. The superoxide response (% of plate) in test [8] was 98.1% (inactive). Moreover, the aptamer binding inhibition in test [9] was 2% (inactive). The values for the response in test [10] and in [12] were -4.45% (inactive) and 2.19% (inactive), respectively. The binding (% of control) in [13] was 95% (inactive). Besides, the efflux inhibition (fraction of control) in test [14] was 0.3 (inactive). The differentiation response in test [16] is 14.9% (inactive).

Broadly, the inhibition is the relative decrease from the control value, in per cent.

The record behind these values is PubChem BioAssay.
